Laboratory results from PubChem BioAssay.
Where “and” joins values, the source holds several entries; their conditions need not be identical. Equal entries are not always repeated. Calls of active or inactive are those of the source. Unless noted, no rule for the calls is given here.

What was measured:
[1] = resazurin metabolic signal in HepG2 cells – cell-based, resazurin fluorescence, 24 h, PK04 Diversity Set, profiling panel (AID 1172); settings: HepG2 viability, higher = more signal
[2] = budding yeast growth changes without added modifier – OD600, strain BY4716, 24 h, basal condition, primary screen (AID 1173); settings: S. cerevisiae BY4716 growth, OD600, 24 h; higher = more signal, called active from +8 up or from −8 down
[3] = viability profiling in MM1S myeloma cells – cell-based, resazurin fluorescence, basal, 24 h, PK04 Diversity Set, profiling panel (AID 1174); settings: higher = more signal, called active from +8 up or from −8 down;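 also: MM1S multiple myeloma cell line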
[4] = target: Dihydroorotate dehydrogenase (quinone), mitochondrial (Plasmodium falciparum (isolate 3D7)) (UniProt Q08210); assay: inhibition of P. falciparum DHODH – biochemical, C-terminal His tag, absorbance 600 nm, primary screen (AID 1175); settings: PfDHODH enzyme, DCIP absorbance 600 nm; higher = more signal, called active from +8 up or from −8 down;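 also: recombinant parasite enzyme with a five histidine tag at its C terminus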
[5] = inhibition of PAO1 biofilm formation – strain PAO1, LB-PBS medium, absorbance 600 nm, primary screen (AID 1176); settings: P. aeruginosa PAO1 growth/biofilm, A600, 12 h; higher = more signal
[6] = growth modulation of vineyard yeast isolate – strain RM11-1a, OD600, basal, 24 h, primary screen (AID 1177);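 also: cultures grown under basal conditions with no added stressor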; settings: S. cerevisiae RM11-1a growth, OD600, 24 h; higher = more signal, called active from +8 up or from −8 down
[7] = growth of efflux-deficient E. coli DRC39 – strain DRC39, OD650, 24 h, E. coli filamentation inducers, primary screen (AID 1178);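 also: growth measured as culture turbidity by optical density at 650 nm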; settings: E. coli DRC39 acrAB, higher = more signal, called active from +8 up or from −8 down
[8] = growth of efflux-deficient E. coli DRC39 – strain DRC39, OD650, 48 h, E. coli filamentation inducers, primary screen (AID 1179);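 also: screen aims at cell division blockers that make cells filament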; settings: E. coli DRC39 delta-acrAB growth, higher = more signal, called active from +8 up or from −8 down
[9] = viability profiling in RPMI8226 myeloma cells – cell-based, resazurin fluorescence, basal, 24 h, PK04 Diversity Set, profiling panel (AID 1180); settings: higher = more signal;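 also: RPMI8826 multiple myeloma cell line at 5000 cells per well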
[10] = target: E3 ubiquitin-protein ligase XIAP (Homo sapiens) (UniProt P98170); assay: small molecules binding XIAP protein – biophysical, small-molecule microarray, fluorescence 635 nm, primary screen (AID 1181); settings: higher = more signal;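 also: score merges 667 nm emission and signal to noise over triplicate slides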
[11] = tested on: XIP peptide (Xip251-270) binding; assay: XIP fragment 251-270 binding compounds – biochemical, small-molecule microarray, fluorescence 635/667 nm, 0.1 µg/mL protein, primary screen (AID 1182); settings: fluorescent protein binding, 635 nm, higher = more signal, called active from +8 up or from −8 down
[12] = tested on: XIP peptide (Xip251-270); assay: compounds binding XIP fragment 251-270 – biochemical, small-molecule microarray, fluorescence 635/667 nm, 0.5 µg/mL protein, primary screen (AID 1183); settings: fluorescence 635 nm, higher = more signal
[13] = blood-stage malaria parasite viability loss – strain 3D7, DAPI fluorescence, 100 nL, primary screen (AID 1184);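 also: parasites grown inside human red blood cells in medium with human serum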; settings: P. falciparum 3D7 growth, 3 d, higher = more signal
[14] = target: Homeobox protein Hox-A13 (Mus musculus) (UniProt Q62424); assay: disruptors of Hoxa13 oligonucleotide interaction – biochemical, fluorescence polarization, labeled oligonucleotide, primary screen (AID 1185); settings: Hoxa13:DNA binding, 15 min, higher = more signal, called active from +8 up or from −8 down
[15] = blockers of DNA damage checkpoint Chk1 activation – imaging, HeLa, hydroxyurea, phospho-Chk1 antibody, percent positive cells, primary screen (AID 1186); settings: hydroxyurea-induced phospho-Chk1 immunofluorescence imaging, higher = more signal
[16] = blockers of DNA damage checkpoint Chk1 activation – imaging, HeLa, hydroxyurea, phospho-Chk1 nuclear intensity, primary screen (AID 1187); settings: hydroxyurea-induced phospho-Chk1 immunofluorescence imaging, higher = more signal

Chain of Dihydroorotate dehydrogenase (quinone), mitochondrial (Plasmodium falciparum (isolate 3D7)) (Q08210 whole entry, looked up): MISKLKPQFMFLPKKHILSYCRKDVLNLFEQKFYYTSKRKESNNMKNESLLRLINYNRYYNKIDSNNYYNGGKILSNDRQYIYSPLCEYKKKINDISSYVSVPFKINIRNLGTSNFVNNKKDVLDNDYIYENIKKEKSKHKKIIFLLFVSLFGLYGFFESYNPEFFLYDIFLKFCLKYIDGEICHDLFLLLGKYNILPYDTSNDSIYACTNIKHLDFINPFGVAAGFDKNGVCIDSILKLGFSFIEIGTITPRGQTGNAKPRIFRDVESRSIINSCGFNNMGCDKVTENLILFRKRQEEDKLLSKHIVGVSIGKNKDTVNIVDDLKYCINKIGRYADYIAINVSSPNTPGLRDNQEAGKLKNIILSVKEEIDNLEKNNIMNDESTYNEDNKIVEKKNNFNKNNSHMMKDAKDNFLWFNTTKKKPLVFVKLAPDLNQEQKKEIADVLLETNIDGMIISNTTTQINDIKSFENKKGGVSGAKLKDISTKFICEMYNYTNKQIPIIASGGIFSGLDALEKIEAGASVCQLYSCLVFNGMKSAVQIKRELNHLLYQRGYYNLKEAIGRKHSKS
Chain of E3 ubiquitin-protein ligase XIAP (Homo sapiens) (P98170 whole entry, looked up, the tested form may be a part): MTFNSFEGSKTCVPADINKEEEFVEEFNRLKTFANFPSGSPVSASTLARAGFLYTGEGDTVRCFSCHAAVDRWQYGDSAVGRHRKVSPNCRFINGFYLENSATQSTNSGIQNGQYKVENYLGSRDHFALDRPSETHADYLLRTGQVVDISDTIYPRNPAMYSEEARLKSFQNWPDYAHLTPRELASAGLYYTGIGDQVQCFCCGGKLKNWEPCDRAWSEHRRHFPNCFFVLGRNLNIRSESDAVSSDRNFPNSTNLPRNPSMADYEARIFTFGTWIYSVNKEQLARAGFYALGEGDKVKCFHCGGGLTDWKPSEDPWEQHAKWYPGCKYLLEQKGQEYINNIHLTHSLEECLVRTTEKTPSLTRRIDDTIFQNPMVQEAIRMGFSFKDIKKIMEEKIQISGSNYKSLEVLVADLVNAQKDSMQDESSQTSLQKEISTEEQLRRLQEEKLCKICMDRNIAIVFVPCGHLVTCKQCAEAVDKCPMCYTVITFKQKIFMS
Chain of Homeobox protein Hox-A13 (Mus musculus) (Q62424 whole entry, looked up): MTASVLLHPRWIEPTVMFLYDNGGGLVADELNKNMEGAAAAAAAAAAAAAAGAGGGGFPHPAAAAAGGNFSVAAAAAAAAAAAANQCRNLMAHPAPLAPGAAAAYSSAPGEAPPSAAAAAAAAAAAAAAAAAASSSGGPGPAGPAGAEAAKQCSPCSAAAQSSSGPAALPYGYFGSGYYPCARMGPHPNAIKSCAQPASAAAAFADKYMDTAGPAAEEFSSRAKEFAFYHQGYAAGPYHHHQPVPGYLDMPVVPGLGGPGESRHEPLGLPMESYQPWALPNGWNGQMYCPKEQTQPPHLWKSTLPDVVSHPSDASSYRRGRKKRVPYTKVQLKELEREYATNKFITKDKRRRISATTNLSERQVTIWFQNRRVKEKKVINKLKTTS

SMILES	z-score [1]	z-score [2]	z-score [3]	composite z-score [4]	z-score [5]	z-score [6]	z-score [7]	z-score [8]	z-score [9]	composite z-score [10]	composite z-score [11]	composite z-score [12]	z-score [13]	z-score [14]	z-score [15]	z-score [16]
C=CC[C@H](O)c1ccc(OCCO)cc1	0.116 and -0.551	-1.47 (inactive) and -1.79 (inactive)	-0.567 (inactive) and -0.911 (inactive)	-0.364 (inactive) and -0.704 (inactive)	0.225 (inactive) and -0.0818 (inactive)	-0.0329 (inactive) and -0.774 (inactive)	0.375 (inactive) and -0.241 (inactive)	0.333 (inactive) and -0.405 (inactive)	-0.535 and 0.0681	0.0697 and -0.152	0.179 (inactive) and 0.125 (inactive)	-1.28 and -0.655	-0.597 and 1.72	-0.488 (inactive) and -0.803 (inactive)	-0.23 (inactive) and 0.182 (inactive)	0.313 (inactive) and 0.469 (inactive)
C=CCN(C(=O)C1N(c2ccc(CCO)cc2)C(=O)C2C(C(=O)O)C3C=CC21O3)c1ccc(OC)cc1 (stereo not given)	-1.89 and 0.336	-0.311 (inactive) and -0.641 (inactive)	-1.58 (inactive) and 0.522 (inactive)	0.51 (inactive) and -0.392 (inactive)	-0.606 (inactive) and 0.428 (inactive)	0.671 (inactive) and -0.529 (inactive)	-0.782 (inactive) and 0.15 (inactive)	-0.949 (inactive) and -0.249 (inactive)	-0.641 and -0.0655	0.0808 and -0.0054	0.777 (inactive) and -0.925 (inactive)	0.936 and -0.824	-1.09 and -0.417	-1.87 (inactive) and -0.733 (inactive)	-0.265 (inactive) and -0.271 (inactive)	-0.268 (inactive) and -0.384 (inactive)
CC(C)[Si]1(C(C)C)OCc2cc(C3CC3)nc(CCc3ccccc3)c21	0.983 and 1.3	1.04 (inactive) and 0.427 (inactive)	0.905 (inactive) and 0.656 (inactive)	-0.092 (inactive) and -0.377 (inactive)	0.338 (inactive) and 0.35 (inactive)	0.534 (inactive) and 0.156 (inactive)	0.428 (inactive) and -0.615 (inactive)	0.26 (inactive) and -0.173 (inactive)	0.635 and 0.355	0.321 and -0.305	1.11 (inactive) and 0.0908 (inactive)	-0.663 and -0.481	-0.541 and 0.653	-0.448 (inactive) and 0.438 (inactive)	0.0389 (inactive) and 0.993 (inactive)	0.579 (inactive) and 0.548 (inactive)
CC(C)OC(=O)C=C1C[C@@H](c2ccccc2)O[C@@H](c2ccccc2)O1	0.0904 and -0.562	-1.21 (inactive) and -0.385 (inactive)	0.468 (inactive) and -3.15 (inactive)	-0.125 (inactive) and -1.68 (inactive)	0.533 (inactive) and 0.394 (inactive)	0.306 (inactive) and 0.904 (inactive)	-0.65 (inactive) and -0.601 (inactive)	0.945 (inactive) and 0.907 (inactive)	1.54 and -2.33	-0.13 and 0.013	-0.0817 (inactive) and 0.574 (inactive)	0.686 and 0.831	-0.129 and 0.276	-3.55 (inactive) and -3.56 (inactive)	-0.502 (inactive) and -0.334 (inactive)	-0.687 (inactive) and -0.132 (inactive)
CCOC(=O)[C@@H]1CC2O[C@]23C[C@@H]1C(=O)N1CCC[C@@H]1[C@H]3O[Si](C)(C)C(C)(C)C (stereo not given in full)	-0.464 and -0.0421	-0.648 (inactive) and -2.06 (inactive)	-0.645 (inactive) and -0.942 (inactive)	-0.0009 (inactive) and -0.513 (inactive)	0.167 (inactive) and 0.0117 (inactive)	-0.159 (inactive) and -0.702 (inactive)	0.215 (inactive) and -0.512 (inactive)	-0.215 (inactive) and -0.122 (inactive)	-0.586 and -0.593	0.0618 and -0.142	-0.86 (inactive) and -0.342 (inactive)	-0.791 and 0.0241	-0.662 and 1.63	-4.09 (inactive) and -1.56 (inactive)	0.271 (inactive) and 0.387 (inactive)	0.288 (inactive) and 0.549 (inactive)
